This passage reports Tm shift relative to glycine control results from PubChem BioAssay AID1259313 (Sanford-Burnham Center for Chemical Genomics, 2017).

SMILES strings stand for the structures. Screen size: about 340,000 compounds; about 8,500 (2.5%) were called active.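 Rule for the calls: active = melting temperature shift of at least 10% of the positive control shift, at one fixed dose; inactive = the rest.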 The sample as a whole holds a higher share of actives than the screen did.

The test relates to Glutamate receptor ionotropic, NMDA 3A (GRIN3A) ligand-binding domain. Description: NR3A LBD thermal stabilization by compounds – biophysical, differential scanning fluorimetry, uHTS, primary screen (AID 1259313). Conditions: at 25 µM, hits give high values, 0% = protein alone, 100% = glycine-bound protein.
With `CCOC(=O)N1CCN(S(=O)(=O)c2ccc(Br)cc2)CC1`, the Tm shift relative to glycine control was -0.87% (inactive).
With `CC1CN(C(=O)COC(=O)c2cccc(NS(=O)(=O)c3ccccc3)c2)CC(C)O1` (stereo unspecified) the figure was 2.04% (inactive); with `Cc1cccc(OCc2nnc(SCc3nc4cc(C(F)(F)F)ccc4c(=O)[nH]3)o2)c1`, 15.6% (active); with `NC(=O)Cn1cc(/C=N\NS(=O)(=O)c2ccccc2)c2ccccc21`, -34.7% (inactive).
`CN(C)c1ccc(/C=C/C(=O)c2ccc(O)cc2)cc1[N+](=O)[O-]`: the Tm shift relative to glycine control was 5.36% (inactive).
Then `Cc1nn(-c2ccccc2)c(Cl)c1/C=C/C(=O)c1ccc(O)cc1`, with 15.2% (active).
As for `CSc1ncccc1C(=O)Nc1nc2ccc(F)cc2s1`, the Tm shift relative to glycine control was 11.6% (active).
Then `Cc1c(S(=O)(=O)NCc2ccccc2)c(=O)n(C)c(=O)n1C`, with -0.41% (inactive); and `C=CCC1(CC=C)CCCN1C(=O)c1cc(COc2ccc(-n3cncn3)cc2)on1`, with 1.48% (inactive).
For `COc1ccc(CCC(=O)OCC(=O)Nc2ccc(C)c(S(=O)(=O)N(C)C)c2)cc1`, the Tm shift relative to glycine control is -3.89% (inactive).
With `O=c1c2cc(Br)ccc2nc(-c2cccc(Cl)c2)n1O` the figure was -8.87% (inactive).
Then `CC(=O)c1ccc(S(=O)(=O)NC2CC(=O)N(c3ccc4c(c3)OCCO4)C2)cc1` (stereo unspecified), with 15.5% (active); and `COc1ccc(CCNC(=O)COC(=O)Cc2ccccc2F)cc1`, with 1.52% (inactive); and `CNC(=S)N/N=C/c1cn(Cc2ccc(C)cc2)c2ccccc12`, with -1.66% (inactive).
Then `Cc1ccc(C)c(NC(=O)C(OC(=O)c2ccc(C)s2)c2ccccc2)c1` (stereo unspecified), with -6.89% (inactive); and `COc1cc(/C=C/CNC[C@H]2O[C@@H](n3cnc(C(N)=O)n3)[C@H](O)[C@@H]2O)ccc1O`, with -1.5% (inactive).
For the molecule `CCOc1ccc(-n2c(SCC(=O)NC3CCS(=O)(=O)C3)nnc2-c2cccnc2)cc1` (stereo unspecified), the Tm shift relative to glycine control is -1.01% (inactive).
With `CCCN(CCC)c1c([N+](=O)[O-])c(=O)oc2ccccc12` the figure was -4.15% (inactive); with `COc1ccc(S(=O)(=O)Nc2ccc3cn[nH]c3c2)cc1[N+](=O)[O-]`, -8.84% (inactive).
Turning to `O=C(c1ccccc1)C(Cn1cncn1)C(Sc1ccccc1)c1ccccc1` (stereo unspecified), the Tm shift relative to glycine control is 0.35% (inactive).
For `COc1ccc(/C=C/C(=O)OCC(=O)N2CCN(S(=O)(=O)c3ccc(C)cc3C)CC2)cc1OC`, the Tm shift relative to glycine control was 2.82% (inactive).
Turning to `COc1cc(OC)c(OC)cc1CN1CCN(C(=O)c2cccc3ccccc23)CC1`, the Tm shift relative to glycine control was -1.19% (inactive).
Regarding `O=C(Nc1ccccc1-c1ccccc1)c1ccccc1[N+](=O)[O-]`, the Tm shift relative to glycine control is -0.71% (inactive).
Then `COc1ccc(Br)cc1/C=N/NC(=O)c1cccc(S(=O)(=O)N2CCOCC2)c1`, with -9.01% (inactive); and `Cc1ccc(O)c(NC(=S)NC(=O)COc2ccc(Br)cc2)c1`, with 16.9% (active); and `Cc1ccc(CC2CC(=O)N(c3cc(C)ccc3C)C2=O)cc1` (stereo unspecified), with -1.45% (inactive).
Take `CCN(CC)C(=O)Oc1ccc(OC(=O)N(CC)CC)cc1`: the Tm shift relative to glycine control is -0.08% (inactive).
For `O=C1CCC(C(=O)N2CCCCO2)CN1Cc1cccc(C(F)(F)F)c1` (stereo unspecified), the Tm shift relative to glycine control is 0.67% (inactive).
For `CCOc1ccccc1N1CCN(C(=O)COc2ccc3c(C)cc(=O)oc3c2)CC1`, the Tm shift relative to glycine control was -4.48% (inactive).
For the molecule `Cc1nn(Cc2ccccc2)c(C)c1CNC(=O)c1ccc(F)c(S(=O)(=O)N2CCOCC2)c1`, the Tm shift relative to glycine control is 0.42% (inactive).
For the molecule `Cc1cc(=O)oc2cc(OCC(=O)Nc3nnc(C4CC4)s3)ccc12`, the Tm shift relative to glycine control was -0.86% (inactive).
With `CC(C)(C)C(=O)Nc1ccc(-c2cn3cccnc3n2)cc1` the figure was -0.98% (inactive); with `CCOCCOC(=O)C1=C(C)N(C)C(=O)NC1c1ccccc1F` (stereo unspecified), -1.72% (inactive).
Then `Cc1cccc(OCCNC(=S)NC(=O)c2cccnc2)c1`, with 1.46% (inactive); and `Cc1cc2c(cc1C)NC1(C[C@H]3CCC(=O)N4CC[C@@H](C1)[C@@H]34)C(=NC(C)(C)CC(C)(C)C)N2` (stereo partly specified), with -6.03% (inactive); and `CCOc1ccc2nc(/N=C/c3nc(-c4ccccc4)oc3O)sc2c1`, with 38% (active).
With `CCN1C(=O)C(C(=O)NC(C)c2ccccc2)C2CC1(C)Oc1ccccc12` (stereo unspecified) the figure was -1.26% (inactive); with `CC(=O)c1c(C)[nH]c(C(=O)OCC(=O)Nc2c(C)n(C)n(-c3ccccc3)c2=O)c1C`, 0.41% (inactive).
`C=CCn1c(=NC(=O)c2cccs2)sc2cc(NC(C)=O)ccc21`: the Tm shift relative to glycine control was 2.65% (inactive).
With `COC(=O)COc1ccc2c(=O)c(Oc3ccccc3Br)coc2c1` the figure was 17.5% (active); with `CCC(=O)N(C)C(c1ccccc1Cl)c1nnnn1-c1c(C)cccc1C` (stereo unspecified), 38.2% (active); with `Cc1cccc(C(=O)Nc2ccc(CC(=O)O)cc2)c1`, -4.02% (inactive).
Then `CC(OC(=O)CNC(=O)c1cccc(F)c1)C(=O)NC1CCCCC1C` (stereo unspecified), with -0.43% (inactive); and `COC(=O)Nc1ncc(CN2CCCCC2)s1`, with 0.99% (inactive).
With `CCCN(CCC)C(=S)Nc1cc(C(=O)OC)ccc1C(=O)OC` the figure was -5.25% (inactive).
For `CN(C(=O)CSc1nnc(-c2ccc3c(c2)OCO3)o1)C1CCS(=O)(=O)C1` (stereo unspecified), the Tm shift relative to glycine control is 1.73% (inactive).
With `Cc1ccc(NC(=O)NC(=O)CSc2nnc(-c3ccc(OC(F)F)cc3)n2N)c(C)c1` the figure was 47.6% (active).
On to `O=C(Nc1ccccc1)c1ccc(NC(=O)c2cccs2)cc1`, for which the Tm shift relative to glycine control was 27% (active).
Then `Cc1c(S(=O)(=O)N2CC(C)CC(C)C2)c(=O)n(C)c(=O)n1C` (stereo unspecified), with 11.1% (active).
Then `CC(=O)Nc1ccc(S(=O)(=O)N2CCSCC2)cc1`, with 0.09% (inactive).
With `COC(=O)C1=C(C)N(C)C(=O)NC1c1ccc([N+](=O)[O-])o1` (stereo unspecified) the figure was -3.85% (inactive); with `O=C1CC(c2c(F)cccc2Cl)C(n2cncn2)C(O)=C1C1NCCc2ccccc21` (stereo unspecified), -0.39% (inactive); with `Cc1nonc1C(=O)N/N=C/c1ccc(O)cc1`, -3.82% (inactive).
As to `CC(=NNC(=S)N1CCCCCC1)c1ccccn1`, the Tm shift relative to glycine control was 1.26% (inactive).
Then `O=C(Nc1ccc(OCC(=O)N2CCOCC2)cc1)c1cc(F)c(F)cc1Cl`, with -1.28% (inactive); and `Cc1ccc(Nc2nc(CSc3nnnn3-c3ccccc3)cc(=O)[nH]2)cc1`, with 10.7% (active).
Then `Cc1csc(NC(=O)CSc2nc(=O)cc(N)n2-c2ccc(F)cc2)n1`, with -0.09% (inactive); and `O=C(O)C(c1ccccc1)N1C(=O)/C(=C\c2ccc(-c3cccc(Cl)c3)o2)SC1=S` (stereo unspecified), with 27.7% (active); and `COc1cccc(/C=N/Nc2ccc(S(=O)(=O)Nc3ccccc3C(=O)O)cc2[N+](=O)[O-])c1O`, with 22.4% (active).
With `O=C(/C=C/c1ccco1)Nc1ccc(Oc2ccccc2)cc1` the figure was 2.36% (inactive); with `Cc1ccccc1-n1c(C)cc(/C=C2\NC(=O)NC2=O)c1C`, -2.81% (inactive).
